Measurements as given in the supplement of paper PMC9492666.
Counter-ions that a name gives are not always drawn.

Experiments:
[1] = test system: HCC1937; assay: relative cell viability, compound + erastin, vs DMSO (fraction of DMSO control); higher = less growth inhibition; conditions: 72 h
[2] = test system: MDA-MB-231; assay: as above; conditions: 72 h
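Also: viability read by CCK-8 kit in 96-well plates, part of a combination screen pairing lipid-metabolism-targeting compounds with erastin.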

| Structure (SMILES) | relative cell viability [1] | relative cell viability [2] |
| --- | --- | --- |
| CCOC(=O)c1c(NC(=O)CN2CCN(C(=O)c3ccco3)CC2)sc2c1CCC2 + CCOc1ccccc1-n1c(C(C)N2CCN(C(=O)COc3ccc(Cl)cc3)CC2)nc2ccccc2c1=O [erastin] | 0.647 | 0.839 |
| CC1(N)CCN(c2cnc(-c3cccc(Cl)c3Cl)c(N)n2)CC1 [SHP099 hydrochloride] + CCOc1ccccc1-n1c(C(C)N2CCN(C(=O)COc3ccc(Cl)cc3)CC2)nc2ccccc2c1=O [erastin] | 0.729 | 0.647 |
| Cc1c(C)c2c(c(C)c1O)CCC(C)(COc1ccc(CC3SC(=O)NC3=O)cc1)O2 (stereo not given) [Troglitazone] + CCOc1ccccc1-n1c(C(C)N2CCN(C(=O)COc3ccc(Cl)cc3)CC2)nc2ccccc2c1=O [erastin] | 0.641 | 0.669 |
| COc1ccc(CN2CCNCC2)c(OC)c1OC [Trimetazidine dihydrochloride] + CCOc1ccccc1-n1c(C(C)N2CCN(C(=O)COc3ccc(Cl)cc3)CC2)nc2ccccc2c1=O [erastin] | 0.786 | 0.55 |
| O=C(CBr)c1ccc(O)cc1 [PTP Inhibitor I] + CCOc1ccccc1-n1c(C(C)N2CCN(C(=O)COc3ccc(Cl)cc3)CC2)nc2ccccc2c1=O [erastin] | 0.717 | 0.64 |
| COc1ccc(/C=C/c2cc(O)cc(O[C@@H]3O[C@H](CO)[C@@H](O)[C@H](O)[C@H]3O)c2)cc1 [Deoxyrhapontin] + CCOc1ccccc1-n1c(C(C)N2CCN(C(=O)COc3ccc(Cl)cc3)CC2)nc2ccccc2c1=O [erastin] | 0.576 | 0.699 |
| O=C(Nc1ccc(C(O)(C(F)(F)F)C(F)(F)F)cc1)c1ccc(C(F)(F)F)cc1 + CCOc1ccccc1-n1c(C(C)N2CCN(C(=O)COc3ccc(Cl)cc3)CC2)nc2ccccc2c1=O [erastin] | 0.366 | 0.693 |
| COC(=O)c1sccc1S(=O)(=O)Nc1ccc(Nc2ccccc2)cc1OC + CCOc1ccccc1-n1c(C(C)N2CCN(C(=O)COc3ccc(Cl)cc3)CC2)nc2ccccc2c1=O [erastin] | 0.529 | 1.1 |
| CCOP(=O)(OCC)C(=Cc1cc(C(C)(C)C)c(O)c(C(C)(C)C)c1)P(=O)(OCC)OCC + CCOc1ccccc1-n1c(C(C)N2CCN(C(=O)COc3ccc(Cl)cc3)CC2)nc2ccccc2c1=O [erastin] | 0.534 | 0.648 |
| O=C(Nc1ccc(C(O)(C(F)(F)F)C(F)(F)F)cc1)c1ccccc1Cl + CCOc1ccccc1-n1c(C(C)N2CCN(C(=O)COc3ccc(Cl)cc3)CC2)nc2ccccc2c1=O [erastin] | 0.769 | 0.844 |
| c1cc(-c2cnn3cc(-c4ccc(OCCN5CCCCC5)cc4)cnc23)ccn1 [Dorsomorphin dihydrochloride] + CCOc1ccccc1-n1c(C(C)N2CCN(C(=O)COc3ccc(Cl)cc3)CC2)nc2ccccc2c1=O [erastin] | 0.0948 | 0.362 |
| NC(N)=N/N=C/c1cccc(Cl)c1Cl [Raphin1 acetate] + CCOc1ccccc1-n1c(C(C)N2CCN(C(=O)COc3ccc(Cl)cc3)CC2)nc2ccccc2c1=O [erastin] | 0.718 | 0.588 |
| C[C@@H](Nc1nc(N[C@H](C)C(F)(F)F)nc(-c2cccc(Cl)n2)n1)C(F)(F)F [Vorasidenib] + CCOc1ccccc1-n1c(C(C)N2CCN(C(=O)COc3ccc(Cl)cc3)CC2)nc2ccccc2c1=O [erastin] | 0.607 | 0.68 |
| CN1CC(O)C2=C/C(=N/NC(N)=O)C(=O)C=C21 (stereo not given) [Carbazochrome] + CCOc1ccccc1-n1c(C(C)N2CCN(C(=O)COc3ccc(Cl)cc3)CC2)nc2ccccc2c1=O [erastin] | 0.484 | 0.682 |
| O=C(O)c1cc(F)c2nc(N3[C@@H]4CC[C@H]3C[C@@H](OCc3c(-c5ccccc5OC(F)(F)F)noc3C3CC3)C4)sc2c1 [Tropifexor] + CCOc1ccccc1-n1c(C(C)N2CCN(C(=O)COc3ccc(Cl)cc3)CC2)nc2ccccc2c1=O [erastin] | 0.658 | 0.652 |
| O=C(Oc1ccc([N+](=O)[O-])cc1)N1CCC(C(O)(c2ccc3c(c2)OCO3)c2ccc3c(c2)OCO3)CC1 + CCOc1ccccc1-n1c(C(C)N2CCN(C(=O)COc3ccc(Cl)cc3)CC2)nc2ccccc2c1=O [erastin] | 0.556 | 0.641 |
| CCN(CC)C(=O)N1CCN(C)CC1 [Diethylcarbamazine citrate] + CCOc1ccccc1-n1c(C(C)N2CCN(C(=O)COc3ccc(Cl)cc3)CC2)nc2ccccc2c1=O [erastin] | 0.729 | 0.907 |
| Cc1c(C(=O)NN2CCOCC2)nn(-c2ccc(Cl)cc2Cl)c1-c1ccc(I)cc1 + CCOc1ccccc1-n1c(C(C)N2CCN(C(=O)COc3ccc(Cl)cc3)CC2)nc2ccccc2c1=O [erastin] | 0.1 | 0.325 |

| Structure (SMILES) | relative cell viability [1] | relative cell viability [2] |
| --- | --- | --- |
| C[C@H](CCOc1cccc(CC(=O)O)c1)N(Cc1cccc(C(F)(F)F)c1Cl)CC(c1ccccc1)c1ccccc1 [RGX-104 free Acid] + CCOc1ccccc1-n1c(C(C)N2CCN(C(=O)COc3ccc(Cl)cc3)CC2)nc2ccccc2c1=O [erastin] | 0.564 | 0.488 |
| CC(C)n1c(/C=C/C(O)CC(O)CC(=O)O)c(-c2ccc(F)cc2)c2ccccc21 (stereo not given) [Fluvastatin sodium salt] + CCOc1ccccc1-n1c(C(C)N2CCN(C(=O)COc3ccc(Cl)cc3)CC2)nc2ccccc2c1=O [erastin] | 0.58 | 0.869 |
| COc1ccc2[nH]cc(CCNC(C)=O)c2c1 [Melatonine] + CCOc1ccccc1-n1c(C(C)N2CCN(C(=O)COc3ccc(Cl)cc3)CC2)nc2ccccc2c1=O [erastin] | 0.585 | 0.693 |
| COCCNC(=O)Nc1ccc2nc(-c3cccs3)c(-c3cccs3)nc2c1 [Ac-CoA Synthase Inhibitor1] + CCOc1ccccc1-n1c(C(C)N2CCN(C(=O)COc3ccc(Cl)cc3)CC2)nc2ccccc2c1=O [erastin] | 0.597 | 0.669 |
| O=C1c2cc(CO)cc(O)c2C(=O)c2c(O[C@@H]3O[C@H](CO)[C@@H](O)[C@H](O)[C@H]3O)cccc21 [Aloe-emodin-8-O-beta-D-glucopyranoside] + CCOc1ccccc1-n1c(C(C)N2CCN(C(=O)COc3ccc(Cl)cc3)CC2)nc2ccccc2c1=O [erastin] | 0.493 | 0.704 |
| CCC(=O)O[C@]1(C(=O)CCl)[C@@H](C)C[C@H]2[C@@H]3C[C@H](F)C4=CC(=O)C=C[C@]4(C)[C@@]3(F)[C@@H](O)C[C@@]21C [Halobetasol Propionate] + CCOc1ccccc1-n1c(C(C)N2CCN(C(=O)COc3ccc(Cl)cc3)CC2)nc2ccccc2c1=O [erastin] | 0.708 | 0.973 |
| O=C(O)c1cccnc1Nc1cccc(C(F)(F)F)c1 [Niflumic acid] + CCOc1ccccc1-n1c(C(C)N2CCN(C(=O)COc3ccc(Cl)cc3)CC2)nc2ccccc2c1=O [erastin] | 0.771 | 0.599 |
| COc1ccc([C@@H]2OC[C@H]3[C@@H]2CO[C@@H]3c2ccc(O[C@@H]3O[C@H](CO)[C@@H](O)[C@H](O)[C@H]3O)c(OC)c2)cc1OC [Forsythin] + CCOc1ccccc1-n1c(C(C)N2CCN(C(=O)COc3ccc(Cl)cc3)CC2)nc2ccccc2c1=O [erastin] | 0.718 | 0.754 |
| COc1cc(O)c2c(c1)O[C@H](c1ccc(O)cc1)CC2=O [Sakuranetin] + CCOc1ccccc1-n1c(C(C)N2CCN(C(=O)COc3ccc(Cl)cc3)CC2)nc2ccccc2c1=O [erastin] | 0.648 | 0.527 |
| O=C(CCCCc1ccc2c(c1)OCO2)N1CCCCC1 + CCOc1ccccc1-n1c(C(C)N2CCN(C(=O)COc3ccc(Cl)cc3)CC2)nc2ccccc2c1=O [erastin] | 0.549 | 0.35 |
| C/C=C(\CC[C@@H](C)[C@H]1CC[C@H]2[C@@H]3CC=C4C[C@@H](O)CC[C@]4(C)[C@H]3CC[C@]12C)C(C)C [Fucosterol] + CCOc1ccccc1-n1c(C(C)N2CCN(C(=O)COc3ccc(Cl)cc3)CC2)nc2ccccc2c1=O [erastin] | 0.685 | 0.881 |
| CCCCCCCCCCC#CC#CCCCCCCCCC(=O)O [10,12-Tricosadiynoic acid] + CCOc1ccccc1-n1c(C(C)N2CCN(C(=O)COc3ccc(Cl)cc3)CC2)nc2ccccc2c1=O [erastin] | 0.648 | 0.627 |
| CN(CCOc1ccc(CC2SC(=O)NC2=O)cc1)c1ccccn1 (stereo not given) [Rosiglitazone HCl] + CCOc1ccccc1-n1c(C(C)N2CCN(C(=O)COc3ccc(Cl)cc3)CC2)nc2ccccc2c1=O [erastin] | 0.619 | 0.774 |
| CCc1ccc(CCOc2ccc(CC3SC(=O)NC3=O)cc2)nc1 (stereo not given) [Pioglitazone] + CCOc1ccccc1-n1c(C(C)N2CCN(C(=O)COc3ccc(Cl)cc3)CC2)nc2ccccc2c1=O [erastin] | 0.803 | 0.551 |
| CC(=O)N1CCN(c2ccc(OCC3COC(Cn4ccnc4)(c4ccc(Cl)cc4Cl)O3)cc2)CC1 (stereo not given) [Ketoconazole] + CCOc1ccccc1-n1c(C(C)N2CCN(C(=O)COc3ccc(Cl)cc3)CC2)nc2ccccc2c1=O [erastin] | 0.884 | 0.602 |
| O=C(O)c1c[nH]c2cc(Cl)c(-c3ccc(C4(O)CCC4)cc3)cc12 + CCOc1ccccc1-n1c(C(C)N2CCN(C(=O)COc3ccc(Cl)cc3)CC2)nc2ccccc2c1=O [erastin] | 0.599 | 0.677 |
| Nc1cccc(S(=O)(=O)N2CCCN(S(=O)(=O)c3ccc4c(c3)OCCO4)CC2)c1 + CCOc1ccccc1-n1c(C(C)N2CCN(C(=O)COc3ccc(Cl)cc3)CC2)nc2ccccc2c1=O [erastin] | 0.817 | 0.553 |
